# Compound activity: PubChem BioAssay, National Center for Advancing Translational Sciences (NCATS)
# EPAC1 ag val: validation of human EPAC1 agonists; Potency, µM, without a hit: max response, positive = active, hits mostly activators; EPAC1 Rap1b BODIPY-GDP exchange, fluorescence; actives 1% (n = 16,000); further: nearly all actives have a fitted effect of over 70% in size
# Target sequence (O95398 whole entry, looked up): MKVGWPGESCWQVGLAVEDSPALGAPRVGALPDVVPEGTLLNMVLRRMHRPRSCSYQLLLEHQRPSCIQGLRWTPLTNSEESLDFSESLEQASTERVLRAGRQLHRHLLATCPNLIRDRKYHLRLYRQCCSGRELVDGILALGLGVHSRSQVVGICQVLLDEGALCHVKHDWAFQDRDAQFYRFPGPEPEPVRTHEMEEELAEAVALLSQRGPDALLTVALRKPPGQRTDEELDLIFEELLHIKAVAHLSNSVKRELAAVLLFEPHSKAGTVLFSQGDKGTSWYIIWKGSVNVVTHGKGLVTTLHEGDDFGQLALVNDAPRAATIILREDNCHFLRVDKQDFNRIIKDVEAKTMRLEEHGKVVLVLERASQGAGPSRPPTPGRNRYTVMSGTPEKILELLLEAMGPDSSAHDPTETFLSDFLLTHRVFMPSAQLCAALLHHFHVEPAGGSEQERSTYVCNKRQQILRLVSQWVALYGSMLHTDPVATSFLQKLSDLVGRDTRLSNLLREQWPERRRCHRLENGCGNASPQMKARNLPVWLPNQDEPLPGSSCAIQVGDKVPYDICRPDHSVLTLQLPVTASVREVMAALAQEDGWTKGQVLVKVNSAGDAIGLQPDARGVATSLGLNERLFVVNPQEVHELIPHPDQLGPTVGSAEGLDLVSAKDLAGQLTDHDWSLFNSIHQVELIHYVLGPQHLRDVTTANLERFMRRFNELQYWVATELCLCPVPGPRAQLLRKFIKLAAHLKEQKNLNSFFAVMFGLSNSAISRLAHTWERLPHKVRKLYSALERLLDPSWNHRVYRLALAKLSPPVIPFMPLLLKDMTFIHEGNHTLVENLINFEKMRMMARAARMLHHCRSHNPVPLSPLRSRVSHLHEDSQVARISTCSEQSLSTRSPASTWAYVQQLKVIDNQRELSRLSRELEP
# EPAC2 ant val: human EPAC2 antagonism, validation | actives 1.7% (n = 16,000) | Q8WZA2 | EPAC2 Rap1B BODIPY-GDP exchange, fluorescence | Potency, µM (titrated, usually from 112 µM), for inactives: at the top dose activity, negative = inhibition, actives largely listed as inhibitors;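 further: 100% = activation by cAMP agonist control; nearly all actives have a fitted effect of over 40% in size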
#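 Fluorescent exchange read-out: 100 nM EPAC2 with 250 nM RAP1B–BODIPY-GDP and 50 uM GDP; BODIPY-GDP release lowers fluorescence. Read at 480/540 nm every 5 min for 30 min at room temperature; normalized to 6.5 mM cAMP.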
# An asterisk follows results filed as active; ? = inconclusive; ! = not active in a repeat; [ ] = dose if it differs, or a comment. Most compounds without a hit are left out; they make up all but 3.1% or so of the library. The call rests on the fitted dose curve; in most records, active means well fitted curve in the direction sought with a large enough effect; inconclusive means small, poorly fitted or top-dose-only effect, or another doubt; inactive means no such curve, though single readings can be large; an effect the other way counts as inactive or inconclusive. Unless noted, on the % scale 0 is the no-effect control and ±100 the full control effect; potency means the concentration at half of the fitted maximal effect.
SMILES,EPAC1 ag val,EPAC2 ant val
C#C[C@]1(OC(C)=O)CCC2C3CCC4=CC(=O)CCC4C3CC[C@]21C (stereo partly drawn),16%,79µM*
COc1ccc(NC(=O)N2CCCC3(CCN(C(=O)c4ccco4)CC3)C2)cc1,-22%,-24%
CNc1nc(-c2ccc3c(c2)OCO3)nc2ccccc12,-21%,-29%
COc1ccc(CNc2ncncc2-c2cccnc2)c(OC)c1,8%,-32%
COc1ccc(-c2nc3cc(F)ccc3cc2CN(C(=O)c2cccc(OC)c2)C2CC2)cc1,-1%,1%
O=c1cc(-c2cccc(O)c2)oc2c(O)c(O)ccc12,-23%,-25%
Cc1nc2sccn2c(=O)c1CCN1CCC(=C(c2ccc(F)cc2)c2ccc(F)cc2)CC1,?,50µM*!
O=C(c1ccco1)N1CCC2(CC1)CN(c1ccccn1)C2,-30%,-25%
CC(C)Oc1ccc(C(=O)NCC2Cc3cc(Cl)cc(-c4ncccn4)c3O2)cc1 (stereo not drawn),8%,?
C=C1CCC2C(C)(CO)C(O)CCC2(C)C1C/C=C1\C(=O)OCC1O (stereo not drawn),5%,-9%
CCCCCCCCCCCCCCCC[N+](C)(C)CC,-65%,56µM*
COc1c(-c2ccccc2)oc2c(ccc3occc32)c1=O,?,4.5µM*
C#CCCCCCCCCCCCC(O)CC(O)CO (stereo not drawn),-56%,?
COc1ccc(-n2c(=O)c(-c3ccc(Cl)cc3)nc3cnc(N4CCOCC4)nc32)cc1,-89%,-28%
CCCCC/C=C\C/C=C\C/C=C\C/C=C\CCCCCC(=O)O,-14%,-28%[11.4 µM]
Nc1ncnc2c1nc(Br)n2C1CC(O)C(CO)O1 (stereo not drawn),-3%,-6%
Cc1ccc2nccc(/C=C/c3ccc(N(C)C)cc3)c2c1,112µM*,66%
COc1cccc(-n2c(SC)nnc2C2CCN(CCC(C)c3ccc(C)o3)CC2)c1 (stereo not drawn),-24%,4%
